From PubChem BioAssay (NCI)
About 79,000 compounds went through this panel and 15% of them were active in at least one assay; those are over-represented in the sample as a whole. Activity calls are given as the source filed them. Cut-off read from the data, not from the text of the source: active = growth inhibition above about 70%; inactive = the rest.

Experiments:
[1] = NCI Yeast Anticancer Drug Screen. Data for the rad52 strain (AID 147);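 note: 0% = growth of vehicle-treated control cultures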; conditions: S. cerevisiae rad52 mutant growth inhibition, active compounds read high
Method in brief: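 Here a repair-compromised yeast strain receives each compound; its growth is then quantified and normalised to vehicle-only controls.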

[2] = NCI Yeast Anticancer Drug Screen. Data for the wt1 strain (AID 149);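 note: 0% = growth of vehicle-treated wt1 cultures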; conditions: S. cerevisiae wt1 strain (SPY 50644) growth inhibition, active compounds read high
Method in brief: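 wt1 strain grown with compound or vehicle; inhibition taken from the growth difference.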

[3] = NCI Yeast Anticancer Drug Screen. Data for the rad50EPP+ strain (AID 151);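 note: 0% = growth of vehicle-treated control cultures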; conditions: S. cerevisiae rad50 mutant strain, active compounds read high
Method in brief: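 Read-out is yeast growth inhibition relative to vehicle; cells used were the rad50EPP+ strain.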

[4] = NCI Yeast Anticancer Drug Screen. Data for the mgt1 strain (AID 153); conditions: S. cerevisiae mgt1 mutant growth inhibition, active compounds read high
Method in brief: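 Measured: inhibition of mgt1 yeast growth by compound, normalized to vehicle-treated cultures.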

[5] = NCI Yeast Anticancer Drug Screen. Data for the rad50 strain (AID 155);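 note: 0% = growth of vehicle-only cultures of the same strain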; conditions: S. cerevisiae rad50 strain growth inhibition, active compounds read high
Method in brief: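 DNA repair mutant yeast, compound exposure, growth read-out; inhibition is taken relative to vehicle.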

[6] = NCI Yeast Anticancer Drug Screen. Data for the mec2-1 strain (AID 157); conditions: S. cerevisiae mec2-1 strain, active compounds read high
Method in brief: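 Using mec2-1 yeast: add compound, measure growth, express inhibition versus vehicle-treated cultures.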

[7] = NCI Yeast Anticancer Drug Screen. Data for the rad14 strain (AID 159);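 note: 0% = growth of vehicle-treated control cultures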; conditions: S. cerevisiae rad14 strain growth inhibition, active compounds read high
Method in brief: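 DNA repair-defective yeast, compound-exposed; % growth inhibition derived by comparison with vehicle-treated controls.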

[8] = NCI Yeast Anticancer Drug Screen. Data for the sgs1 mgt1 strain (AID 161);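 note: 0% = growth of cultures given vehicle only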; conditions: S. cerevisiae sgs1 mgt1 strain, active compounds read high
Method in brief: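 Growth of a repair-deficient yeast mutant was monitored after compound treatment and expressed as inhibition relative to vehicle-treated cultures.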

[9] = NCI Yeast Anticancer Drug Screen. Data for the CLN2oe strain (AID 163);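 note: 0% = growth of vehicle-only control cultures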; conditions: S. cerevisiae CLN2oe strain, active compounds read high
Method in brief: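 Whole-cell yeast growth assay. A strain engineered for altered cell-cycle control received compound, and inhibition relative to vehicle-treated cultures was recorded.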

[10] = NCI Yeast Anticancer Drug Screen. Data for the cln2 rad14 strain (AID 165);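 note: 0% = growth equal to vehicle treated cultures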; conditions: S. cerevisiae cln2 rad14 strain, active compounds read high
Method in brief: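 Yeast strain cln2 rad14, bearing defects in cell cycle control and DNA repair, serves as the test system; values reflect growth inhibition compared with vehicle.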

[11] = NCI Yeast Anticancer Drug Screen. Data for the bub3 strain (AID 167); conditions: S. cerevisiae bub3 mutant strain, active compounds read high
Method in brief: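 In this screen, a yeast mutant lacking normal mitotic checkpoint function is challenged with compound. Relative growth versus vehicle gives the inhibition value.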

[12] = NCI Yeast Anticancer Drug Screen. Data for the wt2 strain (AID 169);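 note: 0% = growth of vehicle-treated yeast cultures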; conditions: S. cerevisiae wt2 strain growth inhibition, active compounds read high
Method in brief: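 Treated yeast vs. vehicle-treated yeast: growth inhibition determined.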

[13] = NCI Yeast Anticancer Drug Screen. Data for the mlh1 strain (AID 171);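 note: 0% = growth of vehicle-treated control cultures of the same strain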; conditions: S. cerevisiae mlh1 strain growth inhibition, active compounds read high
Method in brief: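 A yeast strain with a defined genetic lesion serves as the test organism. Cultures receive compound or vehicle, and growth is measured.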

[14] = NCI Yeast Anticancer Drug Screen. Data for the sgs1 strain (AID 173);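 note: 0% = growth of vehicle-only control cultures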; conditions: S. cerevisiae sgs1 mutant, active compounds read high
Method in brief: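 A genetically defined yeast mutant is incubated with the test compound, and its growth is compared to that of the same strain given vehicle.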

[15] = NCI Yeast Anticancer Drug Screen. Data for the mlh1 rad18 strain (AID 175); conditions: S. cerevisiae mlh1 rad18 strain growth inhibition, active compounds read high
Method in brief: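 Steps: expose repair-defective yeast to compound; measure growth; express inhibition against vehicle-treated controls.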

[16] = NCI Yeast Anticancer Drug Screen. Data for the rad18 strain (AID 177); conditions: S. cerevisiae rad18 mutant growth inhibition, active compounds read high
Method in brief: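 Measured value is growth inhibition of a yeast strain bearing a DNA repair alteration, referenced to vehicle-treated cells.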

[17] = at 5.0 µM (retest, dose inferred, filed as 0.5)
[18] = at 50.0 µM (retest, dose inferred, filed as 5.0)

Measured: growth inhibition

O=[N+]([O-])/C=C/c1cc(Cl)c(/C=C/[N+](=O)[O-])cc1Cl
inactive: [1]; at 1.2 µM 35% | [1]; at 3.7 µM 55% | [2]; at 1.2 µM 25% | [2]; at 3.7 µM 32% | [2]; at 11.0 µM 43% | [2]; at 33.0 µM 42% | [2]; at 100.0 µM 37% | [3]; at 1.2 µM 13% | [3]; at 3.7 µM 19% | [3]; at 11.0 µM 35% | [3]; at 33.0 µM 66% | [4]; at 1.2 µM 36% | [4]; at 3.7 µM 48% | [4]; at 11.0 µM 68% | [5]; at 1.2 µM 33% | [5]; at 3.7 µM 55% | [5]; [17] 3% | [5]; [18] 53% | [6]; at 1.2 µM 39% | [6]; at 3.7 µM 59% | [6]; [17] 18% | [6]; at 11.0 µM 65% | [6]; [18] 56% | [7]; at 1.2 µM 25% | [7]; at 3.7 µM 68% | [8]; [17] 23% | [9]; at 1.2 µM 22% | [9]; at 3.7 µM 32% | [9]; at 11.0 µM 49% | [9]; at 33.0 µM 69% | [10]; [17] 22% | [10]; [18] 60% | [10]; at 50.0 µM 62.1% | [11]; at 1.2 µM 28% | [11]; at 3.7 µM 37% | [11]; [17] 43% | [12]; at 1.2 µM 8% | [12]; at 3.7 µM 34% | [12]; at 11.0 µM 68% | [12]; at 100.0 µM 69% | [13]; at 1.2 µM 36% | [13]; at 3.7 µM 48% | [13]; at 11.0 µM 68% | [14]; at 1.2 µM 22% | [14]; at 3.7 µM 16% | [14]; at 11.0 µM 14% | [14]; at 33.0 µM 52% | [14]; at 100.0 µM 32% | [15]; [17] 16% | [15]; at 50.0 µM 56.4%
active: [1]; at 11.0 µM 74% | [1]; at 33.0 µM 91% | [1]; at 100.0 µM 89% | [3]; at 100.0 µM 70% | [4]; at 33.0 µM 96% | [4]; at 100.0 µM 92% | [5]; at 11.0 µM 81% | [5]; at 33.0 µM 97% | [5]; at 50.0 µM 79.7% | [5]; at 100.0 µM 94% | [6]; at 33.0 µM 81% | [6]; at 50.0 µM 73.5% | [6]; at 100.0 µM 85% | [7]; at 11.0 µM 93% | [7]; at 33.0 µM 97% | [7]; at 100.0 µM 92% | [8]; [18] 73% | [8]; at 50.0 µM 74.8% | [9]; at 100.0 µM 73% | [11]; at 11.0 µM 84% | [11]; at 33.0 µM 92% | [11]; [18] 96% | [11]; at 50.0 µM 79.2% | [11]; at 100.0 µM 91% | [12]; at 33.0 µM 91% | [13]; at 33.0 µM 96% | [13]; at 100.0 µM 92% | [15]; [18] 77%

OC1(c2ccccc2)CCCc2ccc(Cl)cc21 (stereo unspecified)
inactive: [1]; at 1.2 µM 1% | [1]; at 3.7 µM 2% | [1]; at 11.0 µM 0% | [1]; at 33.0 µM 42% | [2]; at 1.2 µM -1% | [2]; at 3.7 µM -2% | [2]; at 11.0 µM -8% | [2]; at 33.0 µM -4% | [3]; at 1.2 µM 3% | [3]; at 3.7 µM 7% | [3]; at 11.0 µM 13% | [3]; at 33.0 µM 20% | [4]; at 1.2 µM -10% | [4]; at 3.7 µM -15% | [4]; at 11.0 µM -2% | [4]; at 33.0 µM 5% | [5]; at 1.2 µM -3% | [5]; at 3.7 µM 1% | [5]; [17] 10% | [5]; at 11.0 µM -2% | [5]; at 33.0 µM 50% | [5]; [18] 28% | [5]; at 50.0 µM 57.2% | [6]; at 1.2 µM 2% | [6]; at 3.7 µM 5% | [6]; [17] 1% | [6]; at 11.0 µM 0% | [6]; at 33.0 µM 31% | [6]; [18] 11% | [6]; at 50.0 µM 50.2% | [7]; at 1.2 µM 1% | [7]; at 3.7 µM -1% | [7]; at 11.0 µM -1% | [7]; at 33.0 µM 17% | [8]; [17] -3% | [8]; [18] 4% | [8]; at 50.0 µM 56.2% | [9]; at 1.2 µM 1% | [9]; at 3.7 µM 0% | [9]; at 11.0 µM -17% | [9]; at 33.0 µM 20% | [10]; [17] 3% | [10]; [18] 13% | [10]; at 50.0 µM 11.1% | [11]; at 1.2 µM -2% | [11]; at 3.7 µM -10% | [11]; [17] -3% | [11]; at 11.0 µM -14% | [11]; at 33.0 µM -17% | [11]; [18] -13% | [11]; at 50.0 µM -16.4% | [12]; at 1.2 µM 0% | [12]; at 3.7 µM -2% | [12]; at 11.0 µM -7% | [12]; at 33.0 µM 7% | [13]; at 1.2 µM 1% | [13]; at 3.7 µM 3% | [13]; at 11.0 µM 0% | [13]; at 33.0 µM 30% | [14]; at 1.2 µM 0% | [14]; at 3.7 µM 0% | [14]; at 11.0 µM 0% | [14]; at 33.0 µM 33% | [15]; [17] 0% | [15]; [18] 39% | [15]; at 50.0 µM 53.8% | [16]; at 1.2 µM 0% | [16]; at 3.7 µM 4% | [16]; at 11.0 µM 3% | [16]; at 33.0 µM 40%
active: [1]; at 100.0 µM 99% | [2]; at 100.0 µM 98% | [3]; at 100.0 µM 74% | [4]; at 100.0 µM 99% | [5]; at 100.0 µM 99% | [6]; at 100.0 µM 99% | [7]; at 100.0 µM 99% | [9]; at 100.0 µM 99% | [11]; at 100.0 µM 98% | [12]; at 100.0 µM 99% | [13]; at 100.0 µM 99% | [14]; at 100.0 µM 99% | [16]; at 100.0 µM 99%
